From PubChem BioAssay (NCI) come the findings set out here.

About 83,000 compounds went through this panel and 20% of them were active in at least one assay; those are over-represented in the sample as a whole.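 For each line, cells grew in 96-well plates with the test compound present at a single concentration for 48 hours.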 Calls of active or inactive are those of the source. Rule for the calls: active = growth percent below 10; inactive = the rest.

This experiment relates to T-47D breast. Briefly: NCI-60 one-dose screen, 48 h (100 = growth as untreated, 0 = no growth, -100 = all killed). To be noted: 10 µM unless noted.
Turning to `Cn1cc(-c2nc(-c3c[nH]c4c(Cl)nccc34)cs2)c2cc(Br)ccc21`, the growth was 39.1% (inactive).

Regarding `O=S(=O)(NCCCNc1nccc(-c2c(-c3cccc(F)c3)nc3sccn23)n1)c1cccc(F)c1`, the growth was -2.25% (active).

With `Cn1c(N2NC(=O)C(N=Nc3ccc(S(N)(=O)=O)cc3)C2=O)nc(-c2ccco2)c(C#N)c1=O` (configuration not stated), the growth was 72.2% (inactive).

In the case of `NC(=S)N1N=C(c2ccccc2)CC1c1cn(-c2ccccc2)nc1-c1ccc(OCc2ccccc2)cc1` (configuration not stated), the growth was 95.2% (inactive).

On to `CCCCOc1ccc(/C(C)=N/Nc2cc(C)nc3ccc(Br)cc23)cc1`, for which the growth is 85.5% (inactive).

Consider `CN(C)CC(O)c1ccc(/C=C/c2ccc(Cl)cc2)cc1` (configuration not stated), for which the growth is 30.9% (inactive).

Regarding `CC(=O)Nc1cccc(-c2ccc3c(c2)NC(=O)/C3=C\c2ccc[nH]2)c1`, the growth is 17.7% (inactive).

Turning to `O=C(Nc1ncc(Cc2cc(Cl)ccc2Cl)s1)c1cccs1`, the growth is 44.8% (inactive).

For the compound `N#C/C(=C\c1ccc([N+](=O)[O-])s1)c1nc2cc(Cl)ccc2s1`, the growth is 58.7% (inactive).

For `CCN(Cc1ccccc1)c1ccc(C=O)cc1`, the growth is 78.6% (inactive).

As for `CCN1CCN(CCNc2nccc(-c3c(-c4cccc(OC)c4)nc4occn34)n2)S1(=O)=O`, the growth is 76.3% (inactive).

`CNC(=O)c1cc(Cn2nc(C)c(NC(=O)Nc3ccc(Cl)c(C(F)(F)F)c3)c2C)ccn1`: the growth was 85% (inactive).

Consider `CC1(C)CC(=O)C2=C(C1)N(c1ccc(F)cc1F)C(N)=C(C#N)C2c1cc(Br)ccc1F` (configuration not stated), for which the growth is 110% (inactive).

With `CCC(CC)NCC(C)(C)O`, the growth is 123% (inactive).

With `COCCCN1CC(O)=C(c2nc(-c3ccc(C)cc3)cs2)C1=N`, the growth was 97.5% (inactive).

As to `CC(=O)N1c2ccccc2NC2=C(C(=O)NC2(C)C)C1c1ccco1` (configuration not stated), the growth is 110% (inactive).

As to `Cc1c(C(=O)NCCC(=O)NO)sc2ncnc(Nc3ccc(F)c(Cl)c3)c12`, the growth is 107% (inactive).

Consider `COc1ccc(C(=O)c2cc(C)c(OC)c(C)c2)c(OC)c1OC(=O)C(Cl)Cl`, for which the growth was 59.5% (inactive).

Regarding `COc1ccc(-c2[nH][nH]c(=O)c2-c2nc3ccccc3s2)cc1`, the growth is 109% (inactive).

As to `CN(C)c1ccc(Nc2c3ccccc3nc3cc(NC(=O)CCN4CCCC4)ccc23)cc1`, the growth was 12.1% (inactive).

For the compound `CCOC(=O)c1ccc2c(c1)ncn2-c1ccc(NC(=O)Nc2cccc(C)c2)cc1`, the growth is 31.2% (inactive).

Consider `C/C=C(\C)C(=O)NC1=CC[C@@]2(C)C(=CCC3C2CC[C@@]2(C)C3CC[C@@H]2C(C)N(C)C)C1=O` (some centres not stated), for which the growth is 46.7% (inactive).

Consider `COc1ccc(NC(N)=NCCCOc2ccc(F)cc2)cc1`, for which the growth was 23.2% (inactive).

On to `Cc1cc2nc3c4cc(C=O)ccc4n(CCN(C)C)c3nc2cc1C`, for which the growth was 22.3% (inactive).

Turning to `CC(=O)N1N=C(c2ccc(-n3ccc(C(F)(F)F)n3)c(F)c2)CC1c1ccc[nH]1` (configuration not stated), the growth is 91.9% (inactive).

Regarding `Brc1ccc(Nc2csc(-c3ccccn3)n2)cc1`, the growth is 82.6% (inactive).

For `Cc1ccc(C(=O)/C(=C\c2ccc([N+](=O)[O-])cc2)S(=O)Cc2ccc(F)cc2)cc1` (configuration not stated), the growth was -26.6% (active).
